In PubChem BioAssay (NCATS) one finds Potency data, which are given here for 40 compounds.

Activity calls are given as the source filed them. How the calls were made is not given here.
Potency means the concentration at half of the fitted maximal effect.

The assay deals with HIV-1 nucleocapsid protein NCp7 (binding to TG oligonucleotide). In words: HIV Nucleocapsid (AID 346).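 Further: potency is for inhibitors that block NC binding and lower polarization.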 To be noted: HIV-1 NC / fluorescein-TGTGTGTG probe, fluorescence polarization. The protocol: NCGC Assay Overview: HIV-1 nucleocapsid protein (HIV-1 NC) is a small (6.5 kDa) basic zinc-finger protein which participates in packaging of viral genomic RNA. The spacing and metal-chelating residues (3 Cys, 1 His) of the Cys-X2-Cys-X4-His-X4-Cys Zn fingers are conserved among all known retroviruses (J. Med. Chem. 1998, 41, 1371-1381). HIV-1 NC was assayed for its binding to the consensus sequence single-stranded 5'-TGTGTGTG. […] High salt was included to increase the stringency of binding and inhibitor screen. Reducing agents and zinc were present to stabilize the nucleocapsid zinc-finger protein.
NCGC Assay Protocol Summary: Buffer. Hepes pH 7.5, 250mM NaCl, 1uM ZnCl2. 0.004% polyethylene glycol 20000. TCEP (100 uM) and 2-Mercaptoethanol (5 mM), added fresh the day of the experiment. Reagents/Controls. 10 nM TG4xF only in columns 3 and 4 as negative control. 10 nM TG4xF/100 nM HIV-1 NC in columns 1, 2, 5-48. Titration of control compound NSC-13778 (from 20 mM, then 1:2) pin-transferred to column 2. Assay Steps. Two uL of reagents were dispensed to 1536-well Kalypsys black plates. The plates were centrifuged for 1 min at 1000 rpm. Compounds and controls (20 nL) were transferred via Kalypsys PinTool. The plates were incubated for 1 hr at room temperature, and then read on ViewLux (Perkin-Elmer). High-throughput CCD imager using fluorescein polarization filter set and 45 seconds exposure time.
In general terms: Polarisation of emitted light reports the rotation of a fluorescent probe.
On to `O=C(c1ccco1)N1CCC[C@@]2(CCN(c3ccccn3)C2)C1`, for which the Potency is > 20 µM (inactive).
On to `c1ccc(Nc2cc(-c3ccoc3)ncn2)cc1`, for which the Potency was > 20 µM (inactive).
Consider `COCCn1c(=O)c(-c2ccc(Cl)cc2)nc2cnc(OCc3ccccc3)nc21`, for which the Potency is > 20 µM (inactive).
With `CN1CCN(c2ncc3nc(-c4cccs4)c(=O)n(CCc4ccccc4)c3n2)CC1`, the Potency is > 20 µM (inactive).
On to `Clc1ccccc1-c1ccc2ncnc(NCCN3CCOCC3)c2c1`, for which the Potency was > 20 µM (inactive).
As for `Cc1nc2cnc(N3CCN(C)CC3)nc2n(CCC#N)c1=O`, the figure is > 20 µM (inactive).
On to `COc1ccccc1CN1CC[C@@]2(CCCN(C(=O)c3cc(C(F)(F)F)cc(C(F)(F)F)c3)C2)C1`, for which the Potency was > 20 µM (inactive).
In the case of `FC(F)(F)c1ccccc1-c1ccc2ncnc(NC3CCNCC3)c2c1`, the Potency was > 20 µM (inactive).
Consider `CN(C)C(=O)c1ccc(-c2nc(Nc3ccccc3)c3ccccc3n2)cc1`, for which the Potency is > 20 µM (inactive).
The result for `CC(=O)N1CCC2(CC1)CN(c1ccccc1)C2` reads > 20 µM (inactive); that for `COc1ccccc1-c1nc(NCc2cccs2)c2ccccc2n1`, > 20 µM (inactive); that for `COc1cccc(Cn2c(=O)c(-c3ccc(F)cc3)nc3cnc(OC)nc32)c1`, > 20 µM (inactive).
The result for `O=C(c1cccc(F)c1)N1CCC2(CC1)CN(c1cccc(-c3ccccc3)c1)C2` reads > 20 µM (inactive); that for `COc1cccc(-c2nc(NCc3ccc(OC)cc3OC)c3ccccc3n2)c1`, > 20 µM (inactive).
Regarding `O=c1c(CCc2ccccc2)nc2cncnc2n1Cc1ccccc1`, the Potency is > 20 µM (inactive).
Take `COc1ccc(-n2c(=O)cnc3cnc(N4CCN(C)CC4)nc32)cc1`: the Potency was > 20 µM (inactive).
As for `N#CCCn1c(=O)c(-c2cc(F)cc(F)c2)nc2cnc(N3CCOCC3)nc21`, the figure is > 20 µM (inactive).
Turning to `N#CCCn1c(=O)c(-c2ccc(Cl)cc2)nc2cnc(Oc3cccc(Cl)c3)nc21`, the Potency was > 4 µM (inactive).
As for `Cc1cccc(CNc2ccnc(-c3ccccc3C(F)(F)F)n2)c1`, the Potency was > 20 µM (inactive).
Take `COc1cccc(Cn2c(=O)c(C)nc3cnc(N4CCN(C)CC4)nc32)c1`: the Potency is > 20 µM (inactive).
The result for `COCCn1c(=O)c(-c2cccs2)nc2cnc(Oc3ccc(OC)cc3)nc21` reads > 20 µM (inactive); that for `COCC(=O)N1CCC2(CCCN(C(=O)Nc3cccc(C#N)c3)C2)CC1`, > 20 µM (inactive); that for `COc1ccc(-c2nc3cnc(N4CCNCC4)nc3n(CCC#N)c2=O)cc1`, > 20 µM (inactive).
Regarding `COc1ccc(CNc2ccnc(-c3ccc4c(c3)OCO4)n2)c(OC)c1`, the Potency was > 20 µM (inactive).
As to `CN(C)C(=O)c1ccc(-c2cc(Nc3ccccc3)ncn2)cc1`, the Potency is > 20 µM (inactive).
As for `COCC(=O)N1CCC[C@@]2(CCN(Cc3nccs3)C2)C1`, the Potency was > 20 µM (inactive).
The result for `N#Cc1ccccc1-c1ccc2ncnc(NCCN3CCOCC3)c2c1` reads > 20 µM (inactive).
In the case of `CC(=O)N1CCC[C@@]2(CCN(C(=O)Nc3ccccc3)C2)C1`, the Potency was > 20 µM (inactive).
As for `COc1ccc(Oc2ncc3nc(-c4cccc(C#N)c4)c(=O)n(Cc4cccc(OC)c4)c3n2)cc1`, the Potency was > 20 µM (inactive).
Take `COc1ccc(-n2c(=O)c(-c3cccs3)nc3cnc(N4CCOCC4)nc32)cc1`: the Potency was > 4 µM (inactive).
In the case of `O=c1c(CCc2ccccc2)nc2cnc(Oc3cccc(Cl)c3)nc2n1C[C@H]1CCCO1`, the Potency was > 20 µM (inactive).
`CC(C)CN1CCC2(CC1)CCN(C(=O)c1cc(C(F)(F)F)cc(C(F)(F)F)c1)CC2`: the Potency was > 20 µM (inactive).
Regarding `COc1ccccc1-c1nc(NCc2cnc(C)cn2)c2ccccc2n1`, the Potency is > 20 µM (inactive).
With `CS(=O)(=O)N1CCC2(CCCN(C(=O)Nc3cccc(F)c3)C2)CC1`, the Potency is > 20 µM (inactive).
For the compound `Cc1noc(C)c1-c1cc(N2CCNCC2)ncn1`, the Potency is > 20 µM (inactive).
The result for `CN(C)C(=O)c1ccc(-c2cncnc2NCc2cccnc2)cc1` reads > 20 µM (inactive).
As for `CCNc1ncc2nc(C)c(=O)n(CCc3ccccc3)c2n1`, the figure is > 20 µM (inactive); as for `COCCNc1nc(-c2ccccc2C(F)(F)F)nc2ccccc12`, > 20 µM (inactive); as for `c1csc(CNc2ccnc(-c3ccc4c(c3)OCO4)n2)c1`, > 20 µM (inactive).
On to `CN(C)c1ccc(-c2nc(NCc3cccnc3)c3ccccc3n2)cc1`, for which the Potency was > 20 µM (inactive).
